These results are taken from PMC8384837, “Expanding the binding specificity for RNA recognition by a PUF domain”.

What all share (assay): yeast three-hybrid, YBZ-1, SC-Leu-His + 0.5 mM 3-AT, 4 days
Holding throughout (conditions): tags: N-Gal4 AD-HA kept; label: inside an RPR1-promoter hybrid RNA with tandem MS2 sites; ssRNA

Test [1] addresses PUM1 PUF domain R7-RRY (Homo sapiens, UniProt Q14671 828-1176, S1079R;N1080R;E1083Y). In a few lines: (§1)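 The interaction score is the log change in how often each variant appears, from input to selection. Frequencies came from PCR-amplified, Illumina-sequenced repeat regions of Pumilio-1 PUF domain libraries grown in strain YBZ-1 (LexA–MS2 coat fusion, HIS3 reporter) alongside matching RNA elements. Input plates were SC-Leu and selection plates were SC-Leu-His + 0.5 mM 3-AT, each for four days, and the log2 calculation used a pseudocount of 1 where a variant was absent.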

For test [2], the target named is T1, PUM1 PUF domain R6-IFL (Homo sapiens, UniProt Q14671 828-1176, N1043I;Y1044F;Q1047L).
T1 sequence: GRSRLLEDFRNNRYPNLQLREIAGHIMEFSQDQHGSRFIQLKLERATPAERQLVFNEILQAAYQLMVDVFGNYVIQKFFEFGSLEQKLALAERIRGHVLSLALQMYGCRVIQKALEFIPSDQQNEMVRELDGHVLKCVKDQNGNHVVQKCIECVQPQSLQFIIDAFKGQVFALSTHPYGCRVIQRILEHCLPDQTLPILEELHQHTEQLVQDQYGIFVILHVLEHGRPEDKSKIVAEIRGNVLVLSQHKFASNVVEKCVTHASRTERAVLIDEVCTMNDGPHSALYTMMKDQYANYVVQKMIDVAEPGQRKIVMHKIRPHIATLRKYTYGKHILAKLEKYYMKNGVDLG
In a few lines: as §1

Test [3] concerns the target PUM1 PUF domain R8-KKF (Homo sapiens, UniProt Q14671 828-1176, N1122K;Y1123K;Q1126F). The essentials:
as §1

In test [4] the target is PUM1 PUF domain R8-CHR (Homo sapiens, UniProt Q14671 828-1176, N1122C;Y1123H;Q1126R). In a few lines:
as §1

The target of test [5] is PUM1 PUF domain R4-PWT (Homo sapiens, UniProt Q14671 828-1176, N971P;H972W;Q975T). In a few lines:
as §1

Test [6] has as its target PUM1 PUF domain R4-SMV (Homo sapiens, UniProt Q14671 828-1176, N971S;H972M;Q975V). The essentials: as §1
The target in test [7] is PUM1 PUF domain R3-GNE (Homo sapiens, UniProt Q14671 828-1176, C935G;R936N;Q939E). In a few lines: as §1
Test [8] has as its target PUM1 PUF domain R3-IYS (Homo sapiens, UniProt Q14671 828-1176, C935I;R936Y;Q939S). In a few lines: as §1
The target of test [9] is PUM1 PUF domain R1-KER (Homo sapiens, UniProt Q14671 828-1176, S863K;R864E;Q867R). In a few lines:
as §1

The target of test [10] is PUM1 PUF domain R1-RKS (Homo sapiens, UniProt Q14671 828-1176, S863R;R864K;Q867S). In a few lines:
as §1

The target of test [11] is PUM1 PUF domain R7-IMR (Homo sapiens, UniProt Q14671 828-1176, S1079I;N1080M;E1083R). The essentials:
as §1

The target of test [12] is PUM1 PUF domain R5-GWW (Homo sapiens, UniProt Q14671 828-1176, C1007G;R1008W;Q1011W). In a few lines: as §1

Chain of PUM1 PUF domain R4-SMV (Q14671 828-1176 N971S/H972M/Q975V): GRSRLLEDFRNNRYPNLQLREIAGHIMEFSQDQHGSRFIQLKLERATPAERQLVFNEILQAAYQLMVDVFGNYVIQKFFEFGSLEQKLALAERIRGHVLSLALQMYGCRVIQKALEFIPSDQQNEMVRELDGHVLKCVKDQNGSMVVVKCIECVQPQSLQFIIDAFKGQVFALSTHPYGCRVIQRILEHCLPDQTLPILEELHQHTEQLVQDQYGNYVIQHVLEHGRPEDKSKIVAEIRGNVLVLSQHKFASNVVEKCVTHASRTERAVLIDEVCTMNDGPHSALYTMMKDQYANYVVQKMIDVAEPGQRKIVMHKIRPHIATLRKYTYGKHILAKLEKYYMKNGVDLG

Regarding “GGCUAGAACUAGUGGAUCCCCCGGCGCCCGGCGGCUCGAGCCCGGGUAAGUCUAAAUAGUCUGCAUGCCGCCGGGCGCCAUGCCUGCAGGUCGACUCUAGAAAACAUG”, the binding signal in test [1] was 3.51 log2 enrichment (interaction score). Consider “GGCUAGAACUAGUGGAUCCCCCGGCGCCCGGCGGCUCGAGCCCGGGUAAGUGAAAAUAGUCUGCAUGCCGCCGGGCGCCAUGCCUGCAGGUCGACUCUAGAAAACAUG”, for which the binding signal in test [2] is 7.28 log2 enrichment (interaction score). Consider “GGCUAGAACUAGUGGAUCCCCCGGCGCCCGGCGGCUCGAGCCCGGGUAAGCGUAAAUAGUCUGCAUGCCGCCGGGCGCCAUGCCUGCAGGUCGACUCUAGAAAACAUG”, for which the binding signal is 3 log2 enrichment (interaction score) in test [3] and 4.19 log2 enrichment (interaction score) in [4]. Consider “GGCUAGAACUAGUGGAUCCCCCGGCGCCCGGCGGCUCGAGCCCGGGUAAGUGUACAUAGUCUGCAUGCCGCCGGGCGCCAUGCCUGCAGGUCGACUCUAGAAAACAUG”, for which the binding signal is 5.24 log2 enrichment (interaction score) in test [5] and 0.58 log2 enrichment (interaction score) in [6]. Regarding “GGCUAGAACUAGUGGAUCCCCCGGCGCCCGGCGGCUCGAGCCCGGGUAAGUGUAAGUAGUCUGCAUGCCGCCGGGCGCCAUGCCUGCAGGUCGACUCUAGAAAACAUG”, the binding signal in [7] was 2.22 log2 enrichment (interaction score); in [8], 4.72 log2 enrichment (interaction score). Regarding “GGCUAGAACUAGUGGAUCCCCCGGCGCCCGGCGGCUCGAGCCCGGGUAAGUGUAAAUUGUCUGCAUGCCGCCGGGCGCCAUGCCUGCAGGUCGACUCUAGAAAACAUG”, the binding signal is 3.72 log2 enrichment (interaction score) in test [9] and 4.69 log2 enrichment (interaction score) in test [10]. Take “GGCUAGAACUAGUGGAUCCCCCGGCGCCCGGCGGCUCGAGCCCGGGUAAGUUUAAAUAGUCUGCAUGCCGCCGGGCGCCAUGCCUGCAGGUCGACUCUAGAAAACAUG”: the binding signal in test [11] is 2.21 log2 enrichment (interaction score); in test [1], 3.87 log2 enrichment (interaction score). Take “GGCUAGAACUAGUGGAUCCCCCGGCGCCCGGCGGCUCGAGCCCGGGUAAGUGUUAAUAGUCUGCAUGCCGCCGGGCGCCAUGCCUGCAGGUCGACUCUAGAAAACAUG”: the binding signal in test [12] is 6.66 log2 enrichment (interaction score).
